# Measured values published in the supplement of paper PMC3334620.
# Whole data set: some 33,000 sequences, median “E-score (-0.5 to 0.5)” near -0.053, cut for the highest 2% near 0.37. The entries come from a sample that favours the highest values as a whole.
# Target: Hap1 (UniProt P0CE41)
# Experiment: PBM E-score (8-mer binding enrichment) (E-score (-0.5 to 0.5)); higher = stronger / more preferred TF binding
# Conditions: protein concentration: 200 nM; construct: GST-DNA-binding domain
# Protocol: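 Universal 'all 10-mer' protein binding microarrays (Agilent AMADID 015681) probed with GST-tagged S. cerevisiae TFs (full-length or DBD) made by in vitro transcription/translation (PURExpress), about 100-200 nM. Bound TF was detected with fluorescent anti-GST. Each ungapped 8-mer (which stands for itself and its reverse complement) is scored by the PBM enrichment score (E-score), a modified Wilcoxon-Mann-Whitney statistic from -0.5 to +0.5, computed with the Universal PBM Analysis Suite. Scale: above 0.35 generally sequence-specific binding.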
# UniProt P0CE41, sequence (P0CE41 whole entry): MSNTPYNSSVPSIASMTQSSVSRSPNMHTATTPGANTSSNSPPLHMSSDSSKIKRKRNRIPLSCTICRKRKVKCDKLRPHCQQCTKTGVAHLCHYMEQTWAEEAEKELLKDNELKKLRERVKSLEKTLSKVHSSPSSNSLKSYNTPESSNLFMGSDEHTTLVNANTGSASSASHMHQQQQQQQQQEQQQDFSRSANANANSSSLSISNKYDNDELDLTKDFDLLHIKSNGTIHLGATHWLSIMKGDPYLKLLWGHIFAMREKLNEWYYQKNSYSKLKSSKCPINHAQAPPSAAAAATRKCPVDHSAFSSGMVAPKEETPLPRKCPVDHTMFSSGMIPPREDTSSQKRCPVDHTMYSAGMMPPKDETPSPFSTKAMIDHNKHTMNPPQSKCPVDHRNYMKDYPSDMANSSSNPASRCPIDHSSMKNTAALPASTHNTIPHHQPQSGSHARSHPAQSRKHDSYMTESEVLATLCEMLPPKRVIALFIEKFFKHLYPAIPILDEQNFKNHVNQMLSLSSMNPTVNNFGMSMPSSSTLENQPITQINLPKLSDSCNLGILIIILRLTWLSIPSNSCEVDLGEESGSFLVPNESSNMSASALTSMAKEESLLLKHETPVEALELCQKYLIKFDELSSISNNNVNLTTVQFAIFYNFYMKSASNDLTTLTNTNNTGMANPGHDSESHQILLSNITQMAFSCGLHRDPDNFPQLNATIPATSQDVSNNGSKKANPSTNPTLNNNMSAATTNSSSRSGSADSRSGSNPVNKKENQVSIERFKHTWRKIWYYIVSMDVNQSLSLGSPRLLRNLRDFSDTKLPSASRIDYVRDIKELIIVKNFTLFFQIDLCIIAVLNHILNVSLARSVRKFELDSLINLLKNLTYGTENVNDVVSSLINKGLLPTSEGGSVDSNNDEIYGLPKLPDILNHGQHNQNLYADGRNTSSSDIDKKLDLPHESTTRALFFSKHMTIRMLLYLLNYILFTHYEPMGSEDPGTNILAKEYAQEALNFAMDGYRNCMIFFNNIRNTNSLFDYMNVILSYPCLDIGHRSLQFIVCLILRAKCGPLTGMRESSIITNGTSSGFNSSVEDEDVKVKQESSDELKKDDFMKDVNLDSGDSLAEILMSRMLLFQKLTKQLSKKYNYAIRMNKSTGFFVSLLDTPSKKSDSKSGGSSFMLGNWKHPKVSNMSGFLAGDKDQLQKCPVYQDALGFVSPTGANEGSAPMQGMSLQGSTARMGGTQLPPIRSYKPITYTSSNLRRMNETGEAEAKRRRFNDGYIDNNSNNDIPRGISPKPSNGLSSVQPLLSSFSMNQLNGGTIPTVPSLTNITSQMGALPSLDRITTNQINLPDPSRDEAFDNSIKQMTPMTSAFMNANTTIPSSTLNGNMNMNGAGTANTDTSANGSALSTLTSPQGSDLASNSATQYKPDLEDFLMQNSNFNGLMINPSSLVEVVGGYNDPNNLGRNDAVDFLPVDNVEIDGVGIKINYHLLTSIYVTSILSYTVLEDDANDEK
row,Sequence,PBM E-score
1,CCTTGAAC,-0.1
2,AATCCGTA,0.219
3,CCGGTTCA,0.267
4,AGTAGTAC,0.105
5,CTCCGGCC,0.358
6,GTCCTTCA,-0.162
7,CCTGGAGC,-0.197
8,CAGCCTAA,-0.354
9,ATAGCCAG,-0.293
10,AATGTCCA,-0.104
11,GAACGGAA,0.282
12,AATTCGGG,0.287
13,CGGACTAA,0.411
14,AATCCGTC,0.232
15,AACGGCCA,0.183
16,AGGTCCAG,-0.0779
17,AACGAAGG,-0.308
18,GCACCGGA,0.353
19,AAACGGGA,0.217
20,CGGCGGTA,0.428
21,GGCGGTAA,0.373
22,ACTCGGCC,0.361
23,GCCCCATA,-0.00491
24,ATCACCGC,0.234
25,GCCGGAGC,0.344

row,Sequence,PBM E-score
1,GCCCCGAA,0.333
2,ATACCGGA,0.437
3,CGCCGACA,0.215
4,AGTTATCA,-0.0683
5,AACCCGGT,0.365
6,ACCAGACC,0.0586
7,GTCCCCGA,0.269
8,CTACTCCA,-0.0772
9,CCCAACAG,-0.328
10,CGAGAAAC,0.187
11,AACGATAG,0.118
12,TCGTTCAA,-0.246
13,AGACCTCT,-0.208
14,AGCCGAAA,0.329
15,AGGCGCAC,-0.0853
16,CCTGAGCA,-0.151
17,TCCGGAAA,0.445
18,GAACCGGA,0.382
19,CTCGGAGC,0.322
20,CTAAATCA,-0.138
21,TGGCTTAA,-0.0483
22,GGCGGAGA,0.36
23,GAGCGATC,0.0915
24,ATCTCTAC,-0.223
25,ACTTTATG,-0.17

row,Sequence,PBM E-score
1,CGGGTTTA,0.474
2,AGTTCGGA,0.366
3,ACGATATC,0.0796
4,AACTTCTG,-0.205
5,ATCCGTTG,0.301
6,ACTACGCC,-0.098
7,AACAGATC,-0.0165
8,TACGCCTA,-0.258
9,CGGATCCG,0.401
10,ACTTATCA,-0.148
11,CCGGTAAA,0.456
12,AAGCTCCT,-0.0999
13,GCGATATA,0.24
14,TACCGCAA,0.08
15,GTCCGGAA,0.416
16,CCCAGGCG,-0.125
17,ACTTGAGA,-0.185
18,CATAACCG,0.133
19,CATTACCG,0.198
20,AAGGCCCG,0.196
21,TCTCCACA,-0.243
22,CGCCGGCC,0.396
23,ATTTCCGG,0.459
24,ACTAAAGG,-0.181
25,AACCGGAT,0.286

row,Sequence,PBM E-score
1,ATTCGGCG,0.278
2,CCGGAACA,0.376
3,CGGCCTGA,0.183
4,TACCGGCA,0.353
5,AGGCAATG,-0.17
6,ATCCGTTC,0.233
7,CCGGTAAC,0.36
8,ATACCGAT,0.288
9,AAACAGCC,-0.0624
10,CATCGGAC,0.401
11,CTTGTCTC,-0.073
12,TATCCGGA,0.428
13,CAGCCGAG,0.238
14,GGACCCTA,-0.0296
15,AAATTCCA,0.0643
16,TCTCCAAA,-0.138
17,CCCACCGG,0.374
18,CGGATCTC,0.279
19,CGGTCCGC,0.317
20,AGTTACTA,-0.128
21,CTATCGTC,-0.0802
22,ATACGTTA,-0.106
23,CTCGCAAC,-0.237
24,ATGTTAGA,-0.336
25,ACGGCAAC,-0.0151

row,Sequence,PBM E-score
1,TCAGCAAA,-0.157
2,GCCCTTCA,-0.165
3,AGGGATGG,0.00107
4,CCCCGACG,0.379
5,CTATCGGA,0.452
6,CAATTCGG,0.267
7,TTCCGCAA,0.263
8,AATCGGAC,0.345
9,AACGCCGT,0.273
10,AACCGATG,0.193
11,ATCGCCGA,0.445
12,CCCCCCCC,-0.27
13,AGCAATAC,-0.0164
14,CAGGCTAG,-0.279
15,AACGGAGA,0.357
16,GTATCCGA,0.304
17,AACCGGAA,0.337
18,CTCCTCAC,-0.186
19,GATCAAAC,-0.0316
20,ACGGATAA,0.282
21,ACCGGGGC,0.291
22,GGGTTTTA,0.288
23,GGTAGAAC,-0.243
24,TCCGGTCA,0.385
25,CTATATCC,0.202

row,Sequence,PBM E-score
1,CGCTGGGA,0.0217
2,CGACCGTA,0.0335
3,GCTTCGGA,0.327
4,ATCAACAT,-0.109
5,ACCAAACT,-0.13
6,CCGATAGG,0.438
7,AGCCCGAG,0.208
8,ACGGGCCG,0.29
9,AGCTTTGG,-0.135
10,ACGCACCT,-0.185
11,CCGGTCCA,0.237
12,GGTAGTTA,0.0824
13,TACCGGTA,0.441
14,CGGGTTTC,0.331
15,ACAGGCTG,-0.256
16,AAGCTGCC,0.0235
17,CGATATCG,0.388
18,AGCTACTG,-0.00261
19,ATCCGAGA,0.346
20,AGCTCCCG,0.0669
21,CATCCGCA,0.224
22,ACCCTCAG,-0.197
23,CTCCTGGA,-0.254
24,TGCGAGAA,-0.143
25,AGAGCCGG,0.263

row,Sequence,PBM E-score
1,CCGGGCCC,0.369
2,CACCAATC,-0.0582
3,ACCATGAG,-0.129
4,CGGAAAAG,0.343
5,AACACCGT,0.245
6,AACTCCGT,0.447
7,AGTCCGCC,0.292
8,AGGGCGTA,-0.137
9,CGAGGCAC,0.0885
10,CAAGAGAC,-0.289
11,ATCCCCTG,-0.324
12,CGCCCGGC,0.335
13,GACACAAA,0.132
14,CTCCGAGA,0.376
15,ATTTTCGA,-0.0541
16,CCCTACTC,-0.0316
17,ACGCCCGG,0.377
18,ACTTCTGG,-0.297
19,ACCGGTAA,0.406
20,ACGCCAAA,-0.08
21,CGGTAATC,0.327
22,CGCCGGAC,0.409
23,TAGCATAA,-0.0142
24,CCTTCGGA,0.364
25,TAGCTTGA,-0.226

row,Sequence,PBM E-score
1,CCCCGGGC,0.36
2,ACCGGCGT,0.282
3,CGATTTAC,0.149
4,CTAACAGA,-0.101
5,AATCCGCG,0.244
6,ACTCCGAG,0.401
7,CACCACGC,-0.201
8,CGGTGTTC,0.235
9,AAAGTCCT,0.157
10,ACCTGAAT,-0.104
11,CAAGTGTC,-0.197
12,CGGAAGTC,0.305
13,ATAACCGC,0.157
14,CGTTCGGC,0.291
15,AACTCCCA,-0.00143
16,AGCATATG,-0.278
17,GATCTGCC,0.03
18,AGTAGTGA,-0.1
19,ATATCGTG,-0.0299
20,TGGTTAAA,-0.0634
21,ATCGGACA,0.394
22,AAACCCCG,0.438
23,AGGACAGC,-0.0413
24,CATCCGAA,0.368
25,AACGGGGG,0.158

row,Sequence,PBM E-score
1,CTGAGTCC,-0.0126
2,AGGGAACG,-0.0997
3,ATGAAGTG,-0.133
4,GAAACCTC,-0.00121
5,AATCCTAC,-0.124
6,CACCGATA,0.375
7,ATACCGGG,0.416
8,ACCCCCGG,0.368
9,ATCGGACG,0.422
10,ATTATCCG,0.391
11,ATTACCGA,0.348
12,TAGATAGA,-0.111
13,ATCGGTCA,0.318
14,AACCGGCA,0.158
15,CGGACGAG,0.387
16,GACCGGGC,0.331
17,ATCTCTCC,-0.0103
18,AGATATCG,0.315
19,CGCCGTAG,0.187
20,AGCCGGTC,0.0184
21,AAGTCCAT,-0.00211
22,AGGATATC,0.155
23,CGTGTTTA,0.038
24,ATACTCCA,-0.15
25,GGCAAATA,0.2

row,Sequence,PBM E-score
1,AGGCAATA,-0.181
2,AGCCCTTG,-0.311
3,CGATCTGC,0.156
4,CCCGAAAA,0.426
5,ATTGGTGA,-0.281
6,GGATATAC,0.319
7,CTTGGTAC,-0.213
8,TAACGGAA,0.375
9,CTGCCGGA,0.286
10,ATGTACTA,-0.14
11,CGGATTTC,0.426
12,CTTTCCGA,0.316
13,GATCCGCC,0.29
14,CAGTCCAC,-0.272
15,ACGACCGA,0.275
16,AAGAAAGC,-0.113
17,GACCCGGA,0.353
18,CGCGGATC,0.172
19,GCGGAGAA,0.349
20,AACGGGTG,0.29
21,AGACTAAG,-0.103
22,GCTTTTAC,0.14
23,GCCGCACA,-0.0419
24,AATCCCGT,0.372
25,GCGCAAAA,-0.00131

row,Sequence,PBM E-score
1,ACCACTTA,-0.00971
2,ATCGTCCC,0.0149
3,CGGTATTC,0.304
4,ATCCGATA,0.453
5,GCCAGACC,0.0912
6,GCTCGATA,0.0192
7,ATGTCCGG,0.468
8,AGGAGGCC,-0.254
9,ATCGGATG,0.346
10,AACCAACG,-0.104
11,AGAGATAA,0.00783
12,AACTCCAT,0.139
13,AAGCTAGC,-0.0783
14,CGGACGAA,0.431
15,AACTGTCA,-0.212
16,ATCGGGTG,0.37
17,AACTCCCG,0.333
18,CACCGCAC,0.0364
19,GCACGGAA,0.215
20,AGGGGATA,-0.167
21,ACACGCAG,-0.093
22,GCGACAGC,0.0479
23,CGTACGAG,0.0155
24,GATCGGAC,0.413
25,CCGCCTCC,0.0265

row,Sequence,PBM E-score
1,CCGCGGAG,0.352
2,ATCTCCGG,0.483
3,GGAGTTAC,0.393
4,ACAGCTAC,-0.11
5,CGTCCGAG,0.401
6,ACCGAAAC,0.323
7,CACGCCAA,-0.148
8,ACTCCGAA,0.397
9,AGAACATG,-0.0473
10,CTATTTCC,0.397
11,AAACGCCC,0.263
12,CGGACGTC,0.258
13,CAACCGGA,0.316
14,ACTCCCAG,-0.0473
15,CGGAACTC,0.309
16,CGGAGTAC,0.254
17,CGTACGAC,-0.0847
18,CACGGACG,0.331
19,CTATCTCC,0.358
20,ATTCGCCG,0.295
21,AATTCCGA,0.43
22,CGGAAATA,0.487
23,GGGCTATA,-0.0464
24,CCGGGAGA,0.29
25,AGACCGGC,0.235

row,Sequence,PBM E-score
1,CGGCATTA,0.459
2,AGTCCGCA,0.293
3,CCCGGACC,0.361
4,CGGATATA,0.482
5,ACAATGAA,-0.165
6,CCAGGCCC,-0.0511
7,CAGCTCCG,0.299
8,CAACTCCG,0.398
9,TGGAGAAA,-0.0481
10,AGACCTGA,-0.0959
11,AATCTCCT,0.0543
12,ATACCCTG,-0.0146
13,CCGGCTAA,0.331
14,AGACGGCA,-0.0262
15,CGCTCACG,0.118
16,CTACGCCC,0.0263
17,ACTGGTAG,-0.206
18,GCGGAAAC,0.24
19,CCACCTTA,-0.00422
20,CTCGGGAC,0.263
21,AGGGAATA,0.127
22,TACCTCCA,-0.176
23,AAATTCTA,-0.166
24,AGACACGG,0.0548
25,CTCCGTTA,0.367

row,Sequence,PBM E-score
1,CCGGCAAC,0.373
2,CGGGCTTA,0.437
3,CTATAGGC,-0.0955
4,ACGGATAT,0.43
5,CCCGGAGC,0.354
6,AAACGCCG,0.402
7,AGCTCGGC,0.354
8,ACCGGCCC,0.329
9,ACTCCGCT,0.21
10,ATAAGCCG,0.3
11,GGGTAATA,-0.00588
12,ACACTGAA,-0.0306
13,GCGGACGA,0.366
14,CTTGCTCA,-0.129
15,AAACACCT,-0.0632
16,CCGGGCGA,0.376
17,CCGGGGCG,0.322
18,ATTCGGAA,0.311
19,CACCAAGC,-0.174
